Results: PubChem BioAssay AID1159580 (chemical genetic matrix, 2015)
Out of some 5,500 compounds screened, about 2,000 (36%) were called active. Inconclusive results (about 18%) are left out. No stated cut-off is given here; in the data, active means normalized growth mostly below about 0.91 (no sharp cut-off); inconclusive means no clear call, values can overlap the other calls; inactive means mostly above about 0.92. The list shows a part of the results.

Test: chemical genetic growth profiling, strain panel (AID 1159580);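 further: tested at 20 µM; growth read once vehicle control cultures reached saturation at 30 °C; 1 = growth at the plate median or of vehicle wells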
Conditions: growth OD

Measured: normalized growth

C1CCN2CC3CC(CN4CCCCC34)C2C1 (centres undefined)
active: S. cerevisiae deletion strains, locus YLR418C, strain cdc73, stronger effect = lower value 0.811 | S. cerevisiae deletion strains, locus YNL307C, strain MCK1, stronger effect = lower value 0.294 | S. cerevisiae deletion strains, locus YPR163C, strain tif3, stronger effect = lower value 0.873 | S. cerevisiae deletion strains, strain wtn01, stronger effect = lower value 0.863
inactive: S. cerevisiae deletion strains, locus YJR043C, strain POL32, stronger effect = lower value 1.02 | S. cerevisiae deletion strains, locus YJR075W, strain HOC1, stronger effect = lower value 1.01 | S. cerevisiae deletion strains, locus YKL009W, strain mrt4, stronger effect = lower value 1.02 | S. cerevisiae deletion strains, locus YKL068W, stronger effect = lower value 1.01 | S. cerevisiae deletion strains, locus YKL085W, strain MDH1 (second series), stronger effect = lower value 1 | S. cerevisiae deletion strains, locus YKL085W, strain MDH1, stronger effect = lower value 1 | S. cerevisiae deletion strains, locus YKL160W, strain elf1, stronger effect = lower value 0.991 | S. cerevisiae deletion strains, locus YKL190W, strain CNB1, stronger effect = lower value 1 | S. cerevisiae deletion strains, locus YKR001C, strain vps1, stronger effect = lower value 0.964 | S. cerevisiae deletion strains, locus YKR026C, strain gcn3, stronger effect = lower value 1.02 | S. cerevisiae deletion strains, locus YKR091W, strain srl3, stronger effect = lower value 1.01 | S. cerevisiae deletion strains, locus YLL001W, strain dnm1, stronger effect = lower value 1.04 | S. cerevisiae deletion strains, locus YLL026W, stronger effect = lower value 1.01 | S. cerevisiae deletion strains, locus YLL041C, strain sdh2, stronger effect = lower value 1.02 | S. cerevisiae deletion strains, locus YLR027C, strain aat2, stronger effect = lower value 1.01 | S. cerevisiae deletion strains, locus YLR039C, strain RIC1, stronger effect = lower value 1.04 | S. cerevisiae deletion strains, locus YLR058C, strain SHM2, stronger effect = lower value 1.02 | S. cerevisiae deletion strains, locus YLR102C, strain apc9, stronger effect = lower value 1.01 | S. cerevisiae deletion strains, locus YLR221C, strain rsa3, stronger effect = lower value 1.01 | S. cerevisiae deletion strains, locus YLR258W, strain gsy2, stronger effect = lower value 1.02 | S. cerevisiae deletion strains, locus YLR262C, strain YPT6 (second series), stronger effect = lower value 1 | S. cerevisiae deletion strains, locus YLR262C, strain YPT6, stronger effect = lower value 1.01 | S. cerevisiae deletion strains, locus YLR268W, strain sec22, stronger effect = lower value 0.894 | S. cerevisiae deletion strains, locus YLR320W, strain mms22, stronger effect = lower value 1.03 | S. cerevisiae deletion strains, locus YLR330W, strain CHS5, stronger effect = lower value 1.01 | S. cerevisiae deletion strains, locus YLR342W, strain FKS1 (second series), stronger effect = lower value 1.03 | S. cerevisiae deletion strains, locus YLR342W, strain FKS1, stronger effect = lower value 1.02 | S. cerevisiae deletion strains, locus YLR357W, strain rsc2, stronger effect = lower value 1.04 | S. cerevisiae deletion strains, locus YLR370C, strain arc18, stronger effect = lower value 1.02 | S. cerevisiae deletion strains, locus YLR371W, strain rom2, stronger effect = lower value 0.967 | S. cerevisiae deletion strains, locus YLR384C, strain iki3, stronger effect = lower value 1.02 | S. cerevisiae deletion strains, locus YML016C, strain PPZ1, stronger effect = lower value 1.01 | S. cerevisiae deletion strains, locus YML032C, strain rad52, stronger effect = lower value 1.03 | S. cerevisiae deletion strains, locus YML120C, strain ndi1, stronger effect = lower value 1.01 | S. cerevisiae deletion strains, locus YML124C, strain tub3, stronger effect = lower value 1.01 | S. cerevisiae deletion strains, locus YMR058W, strain fet3, stronger effect = lower value 1.02 | S. cerevisiae deletion strains, locus YMR078C, strain ctf18, stronger effect = lower value 1.02 | S. cerevisiae deletion strains, locus YMR125W, strain sto1, stronger effect = lower value 1.06 | S. cerevisiae deletion strains, locus YMR129W, stronger effect = lower value 1.03 | S. cerevisiae deletion strains, locus YMR205C, strain PFK2, stronger effect = lower value 1.04 | S. cerevisiae deletion strains, locus YMR223W, strain ubp8, stronger effect = lower value 0.909 | S. cerevisiae deletion strains, locus YMR231W, strain pep5, stronger effect = lower value 1.02 | S. cerevisiae deletion strains, locus YMR263W, strain SAP30, stronger effect = lower value 0.997 | S. cerevisiae deletion strains, locus YMR307W, strain GAS1, stronger effect = lower value 1.02 | S. cerevisiae deletion strains, locus YNL067W, strain RPL9B, stronger effect = lower value 0.988 | S. cerevisiae deletion strains, locus YNL071W, strain lat1, stronger effect = lower value 1.02 | S. cerevisiae deletion strains, locus YNL128W, strain TEP1, stronger effect = lower value 1.01 | S. cerevisiae deletion strains, locus YNL153C, strain GIM3, stronger effect = lower value 0.986 | S. cerevisiae deletion strains, locus YNL209W, strain ssb2, stronger effect = lower value 1.02 | S. cerevisiae deletion strains, locus YNL233W, strain BNI4, stronger effect = lower value 0.998 | S. cerevisiae deletion strains, locus YNL248C, strain rpa49, stronger effect = lower value 1.02 | S. cerevisiae deletion strains, locus YNL250W, strain rad50, stronger effect = lower value 1.03 | S. cerevisiae deletion strains, locus YNL271C, strain bni1, stronger effect = lower value 1.01 | S. cerevisiae deletion strains, locus YNL298W, strain CLA4, stronger effect = lower value 1.01 | S. cerevisiae deletion strains, locus YNL322C, strain KRE1 (second series), stronger effect = lower value 1.01 | S. cerevisiae deletion strains, locus YNL322C, strain KRE1, stronger effect = lower value 1.01 | S. cerevisiae deletion strains, locus YNR049C, strain mso1, stronger effect = lower value 1.02 | S. cerevisiae deletion strains, locus YNR052C, strain pop2, stronger effect = lower value 1.02 | S. cerevisiae deletion strains, locus YOL006C, strain TOP1, stronger effect = lower value 1.03 | S. cerevisiae deletion strains, locus YOL012C, strain htz1 0.345 | S. cerevisiae deletion strains, locus YOL147C, strain pex11, stronger effect = lower value 1.01 | S. cerevisiae deletion strains, locus YOR001W, strain rrp6, stronger effect = lower value 1.01 | S. cerevisiae deletion strains, locus YOR061W, strain CKA2, stronger effect = lower value 1.01 | S. cerevisiae deletion strains, locus YOR069W, strain VPS5, stronger effect = lower value 1.01 | S. cerevisiae deletion strains, locus YOR070C, strain gyp1, stronger effect = lower value 1.02 | S. cerevisiae deletion strains, locus YOR080W, strain dia2, stronger effect = lower value 1.02 | S. cerevisiae deletion strains, locus YOR083W, strain WHI5, stronger effect = lower value 0.99 | S. cerevisiae deletion strains, locus YOR106W, strain vam3, stronger effect = lower value 1 | S. cerevisiae deletion strains, locus YOR136W, strain idh2, stronger effect = lower value 0.961 | S. cerevisiae deletion strains, locus YOR144C, strain elg1, stronger effect = lower value 1.01 | S. cerevisiae deletion strains, locus YOR184W, strain ser1, stronger effect = lower value 0.959 | S. cerevisiae deletion strains, locus YOR265W, strain rbl2, stronger effect = lower value 1.02 | S. cerevisiae deletion strains, locus YOR270C, strain vph1, stronger effect = lower value 1.03 | S. cerevisiae deletion strains, locus YOR290C, strain snf2, stronger effect = lower value 0.985 | S. cerevisiae deletion strains, locus YOR316C, strain cot1, stronger effect = lower value 1.01 | S. cerevisiae deletion strains, locus YPL051W, strain arl3, stronger effect = lower value 0.998 | S. cerevisiae deletion strains, locus YPL055C, strain LGE1, stronger effect = lower value 1 | S. cerevisiae deletion strains, locus YPL078C, strain atp4, stronger effect = lower value 1 | S. cerevisiae deletion strains, locus YPL106C, strain sse1, stronger effect = lower value 1.04 | S. cerevisiae deletion strains, locus YPL240C, strain hsp82, stronger effect = lower value 1.03 | S. cerevisiae deletion strains, locus YPL241C, strain CIN2, stronger effect = lower value 1.01 | S. cerevisiae deletion strains, locus YPR119W, strain clb2, stronger effect = lower value 1 | S. cerevisiae deletion strains, locus YPR141C, strain kar3, stronger effect = lower value 1.02 | S. cerevisiae deletion strains, locus YPR167C, strain met16, stronger effect = lower value 0.992 | S. cerevisiae strains, strain wild type, stronger effect = lower value 1.01
